# The campaign covered roughly 39,000 compounds. About 3,300 (8.5%) were called active. Shown is part of a subset that was picked to be rich in actives.
# Test system: HepG2
# Test: cytotoxicity call (relative viability < 0.9)
# Details: 10 µM
row,SMILES,cytotoxicity call
1,COc1ccc([Si](C)(C)[C@@H]2[C@@H](CCn3cc([C@H](O)c4ccccc4)nn3)O[C@]3(C(=O)N(Cc4ccc(N5C(=O)c6cccc7cccc5c67)cc4)c4ccccc43)[C@H]2C)cc1,active
2,COc1ccc(CC(N)C(=O)NC2C(CO)OC(n3cnc4c(N(C)C)ncnc43)C2O)cc1.Cl.Cl (stereo not given),active
3,C[C@H](CO)N1C[C@H](C)[C@H](CN(C)CC2CCCCC2)Oc2c(NC(=O)CCCCCC(=O)Nc3ccccc3N)cccc2C1=O,inactive
4,C[N+](C)(C)C[C@H](O)CC(=O)O,inactive
5,O=C(C[C@H]1C[C@H]2c3cc(NC(=O)Nc4ccccc4F)ccc3O[C@H]2[C@@H](CO)O1)NCc1ccc(Oc2ccccc2)cc1,inactive
6,O=C(C[C@H]1C[C@@H]2c3cc(NS(=O)(=O)c4ccc(F)cc4)ccc3O[C@@H]2[C@H](CO)O1)NCc1ccccc1,inactive
7,C[C@@H]1CCCCO[C@@H](CN(C)S(=O)(=O)c2ccc(Cl)cc2)[C@H](C)CN([C@H](C)CO)C(=O)c2cc(NS(=O)(=O)c3cccs3)ccc2O1,active
8,COc1cc(C=CC(=O)O)cc(OC)c1OC,inactive
9,C[C@@H]1CCCCO[C@H](CN(C)CC2CCCCC2)[C@H](C)CN([C@H](C)CO)C(=O)c2cc(NC(=O)c3ccncc3)ccc2O1,inactive
10,COc1ccc(NC(=O)N(C)C[C@@H]2OCCCC[C@@H](C)Oc3ccc(NC(=O)C4CCCCC4)cc3C(=O)N([C@H](C)CO)C[C@H]2C)cc1,inactive
11,Cc1cccc(S(=O)(=O)N2C[C@H](O)COC[C@@H]3O[C@H](CC(=O)NCCCN4CCOCC4)CC[C@H]32)c1,inactive
12,C[C@@H]1CN([C@@H](C)CO)C(=O)c2cc(NC(=O)Nc3ccccc3)ccc2O[C@@H](C)CCCCO[C@H]1CN(C)S(=O)(=O)c1ccc(Cl)cc1,active
13,Cc1ccc(S[C@]2(C(=O)NCC(C)C)CC(=O)N(Cc3cc(C(F)(F)F)cc(C(F)(F)F)c3)[C@@H]2c2ccc(CO)cc2I)cc1,inactive
14,CCS(=O)(=O)Nc1ccc2c(c1)C(=O)N(C)[C@@H]1CC[C@@H](CC(=O)N[C@@H]3CCN(Cc4ccccc4)C3)O[C@@H]1CO2,inactive
15,C[C@@H]1CN([C@H](C)CO)C(=O)c2cc(NS(C)(=O)=O)ccc2O[C@H]1CN(C)Cc1ccc(C(=O)Nc2ccccc2N)cc1,inactive
16,COc1ccc(S(=O)(=O)Nc2ccc3c(c2)C(=O)N([C@H](C)CO)C[C@H](C)[C@@H](CN(C)C(=O)Nc2ccc4c(c2)OCO4)OCCCC[C@@H](C)O3)cc1,inactive
17,C[C@@H]1CN([C@H](C)CO)C(=O)c2cc(NC(=O)NC3CCCCC3)ccc2O[C@@H](C)CCCCO[C@@H]1CN(C)S(=O)(=O)c1ccc(Cl)cc1,inactive

# From the antibiotic and cytotoxicity screens of Wong et al. (2023)
